Experiment [1] in a line: qHTS assay to identify small molecule that activate the aryl hydrocarbon receptor (AhR) signaling pathway - cell viability counter screen (AID 743086).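 Also: HepG2 liver cells carrying the AhR DRE luciferase reporter; series mostly up to about 70 µM; nearly all actives have a fitted effect of over 45% in size.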 Put shortly:
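HepG2-AhR-luc (HG2L7.5c1) cells, 4000/well, were preincubated 5 h at 37C, exposed to compound in qHTS format for 24 hr at 37C, then given CellTiter-Fluor for 30 min; viability was read as fluorescence in the reporter wells.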
A general note: Quantitative high-throughput screening tests each substance at several concentrations.

Experiment [2] can be described thus: qHTS assay for small molecule agonists of the antioxidant response element (ARE) signaling pathway - cell viability counter screen (AID 743203; calls by dose curve; also: nearly all actives have a fitted effect of over 55% in size). The essentials:
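HepG2 cells carrying ARE-driven beta-lactamase; 2,000 cells/well; 5 hrs plating; compound pinned from DMSO; 16 hrs 37C/5% CO2; CellTiter-Glo added; 30 min RT; luminescence.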

Experiment [3] can be described thus: qHTS assay for small molecule activators of the heat shock response signaling pathway - cell viability counter screen (AID 743209). Also: nearly all actives have a fitted effect of over 50% in size. Put shortly:
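Luminescence from CellTiter-Glo, added after the beta-lactamase FRET read, gave the viability signal. Cells were HSE-bla HeLa treated with DMSO-dissolved compounds for 5 h at 37 C following overnight plating.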

Experiment [4] is described as follows: qHTS assay for small molecule activators of the heat shock response signaling pathway (AID 743210; active = well fitted activation curve with a large enough effect in the signal ratio in the repeat runs, with a control signal flat, not every such curve was filed as active; the % refers to the signal ratio; also: series mostly up to about 63 µM). The essentials: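 HSE-bla HeLa cells (beta-lactamase reporter under heat shock response elements) were exposed to compounds for 5 h at 37 C, then loaded with LiveBLAzer B/G FRET substrate for 2.5 h at room temperature before fluorescence reading.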
Experiment [5] can be described thus: qHTS assay to identify small molecule agonists of the peroxisome proliferator-activated receptor delta (PPARd) signaling pathway - cell viability counter screen (AID 743211). Also: nearly all actives have a fitted effect of over 55% in size. The essentials:
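PPARd-bla HEK293H cells (UAS-beta-lactamase reporter) were treated with compounds for 17 h at 37 C. Viability was then read in the same wells by CellTiter-Glo luminescence after 30 min at room temperature.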

Experiment [6] has as its target Peroxisome proliferator-activated receptor delta (Homo sapiens) (UniProt Q03181). Description: qHTS assay to identify small molecule agonists of the peroxisome proliferator-activated receptor delta (PPARd) signaling pathway (AID 743212; calls by dose curve). The essentials:
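GeneBLAzer PPARd UAS-bla HEK293H cells (beta-lactamase reporter under UAS control), plated and rested 5 h at 37 C, then exposed to compounds in DMSO at 37 C; LiveBLAzer B/G FRET substrate added, 2 h room temperature, fluorescence read.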

For experiment [7] the target is unchanged. Description: qHTS assay to identify small molecule antagonists of the peroxisome proliferator-activated receptor delta (PPARd) signaling pathway (AID 743215; active = well fitted inhibition curve with a large enough effect in the signal ratio in the repeat runs, not every such curve was filed as active; the % refers to the signal ratio;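 also: cells stimulated with agonist L165041 at 300 nM final during compound exposure; series mostly up to about 62 µM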). The essentials:
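Read-out is beta-lactamase FRET fluorescence, measured 2 h after substrate addition at room temperature. Beforehand, UAS-bla HEK293H cells carrying the PPARd reporter were exposed to compounds with L165041 at 300 nM final for 17 h at 37 C.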

Experiment [8] is described as follows: qHTS assay to identify small molecule agonists of the farnesoid-X-receptor (FXR) signaling pathway - cell viability counter screen (AID 743218). Also: nearly all actives have a fitted effect of over 45% in size. The essentials: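 HEK 293T FXR-bla cells; 5 h pre-incubation, 16 h compound exposure at 37 C; LiveBLAzer substrate 2 h RT, then CellTiter-Glo 30 min RT, luminescence.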
The nature of experiment [9]: qHTS assay to identify small molecule antagonists of the farnesoid-X-receptor (FXR) signaling pathway - cell viability counter screen (AID 743221; active = well fitted cell-killing curve with a large enough effect in the repeat runs, not every such curve was filed as active; also: nearly all actives have a fitted effect of over 50% in size). The essentials: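 FXR-UAS-bla HEK 293T cells were treated with test compounds plus chenodeoxycholic acid (50 uM final) for 16 h at 37 C. Cell viability in the same wells was then read as CellTiter-Glo luminescence after 30 min at room temperature.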

In experiment [10] the target is Vitamin D3 receptor (Homo sapiens) (UniProt P11473). Description: qHTS assay to identify small molecule agonists of the vitamin D receptor (VDR) signaling pathway (AID 743222; calls by dose curve). The essentials: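 VDR-bla cells, 2,000/well; 4 h preincubation 37C; cpd (DMSO) 16 h; LiveBLAzer B/G substrate 2 h RT; fluorescence intensity read.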
For experiment [11] the target is unchanged. Put plainly: qHTS assay to identify small molecule antagonists of the vitamin D receptor (VDR) signaling pathway (AID 743223; active = well fitted inhibition curve with a large enough effect in the signal ratio in the repeat runs, not every such curve was filed as active; the % refers to the signal ratio). Put shortly:
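VDR-bla cells were plated, incubated 4 h at 37C, then given compound and 1alpha,25-dihydroxyvitamin D3 (3 nM final). After 16 h at 37C, LiveBLAzer B/G FRET substrate was added for 2 h at room temperature and fluorescence read.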

Experiment [12] can be described thus: qHTS assay to identify aromatase inhibitors - cell viability counter screen (AID 743084).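 Also: cells stimulated with testosterone during compound exposure; nearly all actives have a fitted effect of over 55% in size.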
Experiment [13] is described as follows: qHTS assay to identify small molecule antagonists of the peroxisome proliferator-activated receptor gamma (PPARg) signaling pathway - cell viability counter screen (AID 743194). Also: nearly all actives have a fitted effect of over 55% in size. The note with it: Potency: co-treated with 50 nM rosiglitazone. The essentials: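 PPARg-UAS-bla HEK293H cells were plated, rested 5 h at 37 C, then treated with compounds plus rosiglitazone (50 nM final) for 17 h at 37 C; viability was then read by CellTiter-Glo luminescence after 30 min at room temperature.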

Experiment [14] can be described thus: qHTS assay for small molecule agonists of the antioxidant response element (ARE) signaling pathway (AID 743202; active = well fitted activation curve with a large enough effect in the signal ratio in the repeat runs, not every such curve was filed as active; the % refers to the signal ratio; also: potency is read from the fitted curve at half-maximal effect). Put shortly: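 Read-out: LiveBLAzer B/G FRET substrate fluorescence after 2 h at room temperature, following 16 h compound treatment at 37 C of HepG2 cells carrying an ARE-driven beta-lactamase reporter.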
Experiment [15] has as its target Bile acid receptor (Homo sapiens) (UniProt Q96RI1). Put plainly: qHTS assay to identify small molecule antagonists of the farnesoid-X-receptor (FXR) signaling pathway (AID 743217; active = well fitted inhibition curve with a large enough effect in the signal ratio in the repeat runs, not every such curve was filed as active; the % refers to the signal ratio). The essentials: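 HEK 293T FXR-UAS-bla, 5000 cells/well; compound + CDCA 50 uM final; 16 h, 37 °C; B/G FRET substrate 2 h RT; fluorescence.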
Experiment [16] shares this target. Put plainly: qHTS assay to identify small molecule agonists of the farnesoid-X-receptor (FXR) signaling pathway (AID 743220; active = well fitted activation curve with a large enough effect in the signal ratio in the repeat runs, not every such curve was filed as active; the % refers to the signal ratio). Put shortly: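 Beta-lactamase reporter under UAS control in GeneBLAzer FXR HEK 293T cells (5000/well) measured with LiveBLAzer FRET substrate after 2 h at room temperature. Compound exposure lasted 16 h at 37C.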
The nature of experiment [17]: qHTS assay to identify small molecule antagonists of the peroxisome proliferator-activated receptor delta (PPARd) signaling pathway - cell viability counter screen (AID 743213). Also: nearly all actives have a fitted effect of over 50% in size. Put shortly: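 Same-well viability: cells pre-incubated 5 h, dosed with compound plus 300 nM L165041, kept 17 h at 37 C, FRET substrate 2 h RT, then CellTiter-Glo 30 min RT and luminescence.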

Experiment [18] addresses Peroxisome proliferator-activated receptor gamma (Homo sapiens) (UniProt P37231). Put plainly: qHTS assay to identify small molecule agonists of the peroxisome proliferator-activated receptor gamma (PPARg) signaling pathway (AID 743094; active = well fitted activation curve with a large enough effect in the signal ratio in the repeat runs, not every such curve was filed as active; the % refers to the signal ratio). The essentials:
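Beta-lactamase FRET fluorescence was the read-out after a 1 h room-temperature substrate step, following 17 h compound treatment at 37C of HEK293H cells expressing a UAS-driven bla reporter responsive to PPARg.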

Experiment [19] has the same target. Description: qHTS assay to identify small molecule antagonists of the peroxisome proliferator-activated receptor gamma (PPARg) signaling pathway (AID 743191; calls by dose curve; also: series mostly up to about 63 µM; nearly all actives have a fitted effect of over 30% in size). The essentials: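 GeneBLAzer PPARg UAS-bla HEK293H cells carrying a UAS-driven beta-lactamase reporter were plated at 3000 cells/well, preincubated 5 h at 37C, then given compound for 17 h at 37C; LiveBLAzer B/G FRET substrate was read after 1 h at room temperature.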

Experiment [20] deals with Aryl hydrocarbon receptor (Homo sapiens) (UniProt P35869). Put plainly: qHTS assay to identify small molecule that activate the aryl hydrocarbon receptor (AhR) signaling pathway (AID 743085).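 Also: HG2L7.5c1 human HepG2 liver cells with stably integrated DRE-driven firefly reporter; series mostly up to about 70 µM; nearly all actives have a fitted effect of over 15% in size.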 The essentials: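 HepG2 cells (HG2L7.5c1) stably carrying a firefly luciferase reporter driven by 20 dioxin responsive elements were exposed to compound for 24 h at 37C after a 5 h settling period; luminescence rise (ONE-Glo) indicated activation.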

Inconclusive results are not listed. Activity calls are given as the source filed them. Unless noted, calls follow the shape of the dose curve; as a rule, active = well fitted curve in the direction sought with a large enough effect in the repeat runs; inconclusive = weak or mixed curves; inactive = no such curve, though single readings can be large; an effect the other way counts as inactive or inconclusive.

Vitamin D3 receptor (Homo sapiens), sequence (P11473 whole entry, looked up): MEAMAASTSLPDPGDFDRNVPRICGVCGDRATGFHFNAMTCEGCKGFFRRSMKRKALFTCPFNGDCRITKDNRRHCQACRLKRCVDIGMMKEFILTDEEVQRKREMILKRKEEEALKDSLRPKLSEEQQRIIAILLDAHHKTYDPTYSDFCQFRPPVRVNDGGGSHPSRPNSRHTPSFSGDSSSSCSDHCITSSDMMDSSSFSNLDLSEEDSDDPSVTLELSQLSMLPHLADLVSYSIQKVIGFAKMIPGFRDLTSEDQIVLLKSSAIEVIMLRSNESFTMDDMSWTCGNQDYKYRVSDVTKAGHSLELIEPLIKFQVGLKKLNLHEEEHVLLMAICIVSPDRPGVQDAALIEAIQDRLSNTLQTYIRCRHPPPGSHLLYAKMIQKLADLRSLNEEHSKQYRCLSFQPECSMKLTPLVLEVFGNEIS
Bile acid receptor (Homo sapiens), sequence (Q96RI1 whole entry, looked up): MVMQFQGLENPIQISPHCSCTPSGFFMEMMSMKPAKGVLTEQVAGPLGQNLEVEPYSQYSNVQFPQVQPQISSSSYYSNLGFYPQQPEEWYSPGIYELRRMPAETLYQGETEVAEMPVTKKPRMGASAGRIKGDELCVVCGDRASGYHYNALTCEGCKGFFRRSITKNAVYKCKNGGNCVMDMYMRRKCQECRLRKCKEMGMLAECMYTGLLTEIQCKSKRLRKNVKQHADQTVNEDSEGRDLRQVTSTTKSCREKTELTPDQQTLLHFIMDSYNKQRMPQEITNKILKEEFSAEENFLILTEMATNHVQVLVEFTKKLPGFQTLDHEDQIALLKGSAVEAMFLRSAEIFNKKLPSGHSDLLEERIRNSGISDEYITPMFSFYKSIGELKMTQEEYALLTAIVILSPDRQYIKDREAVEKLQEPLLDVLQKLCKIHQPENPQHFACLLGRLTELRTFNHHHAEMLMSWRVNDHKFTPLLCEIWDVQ
Peroxisome proliferator-activated receptor gamma (Homo sapiens), sequence (P37231 whole entry, looked up): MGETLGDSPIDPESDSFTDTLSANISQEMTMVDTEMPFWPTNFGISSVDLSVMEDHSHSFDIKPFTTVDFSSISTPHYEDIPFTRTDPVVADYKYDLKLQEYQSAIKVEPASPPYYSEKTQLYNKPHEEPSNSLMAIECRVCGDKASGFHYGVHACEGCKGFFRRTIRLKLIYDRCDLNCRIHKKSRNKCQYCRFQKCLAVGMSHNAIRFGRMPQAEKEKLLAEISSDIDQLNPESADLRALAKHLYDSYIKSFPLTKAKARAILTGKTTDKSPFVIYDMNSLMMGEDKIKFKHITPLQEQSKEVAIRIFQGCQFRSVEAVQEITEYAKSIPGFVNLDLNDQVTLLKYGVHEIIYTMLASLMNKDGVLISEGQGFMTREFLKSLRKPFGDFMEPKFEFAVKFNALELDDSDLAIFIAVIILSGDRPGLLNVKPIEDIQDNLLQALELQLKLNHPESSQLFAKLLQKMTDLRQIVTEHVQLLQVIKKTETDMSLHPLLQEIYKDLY
Peroxisome proliferator-activated receptor delta (Homo sapiens), sequence (Q03181 whole entry, looked up): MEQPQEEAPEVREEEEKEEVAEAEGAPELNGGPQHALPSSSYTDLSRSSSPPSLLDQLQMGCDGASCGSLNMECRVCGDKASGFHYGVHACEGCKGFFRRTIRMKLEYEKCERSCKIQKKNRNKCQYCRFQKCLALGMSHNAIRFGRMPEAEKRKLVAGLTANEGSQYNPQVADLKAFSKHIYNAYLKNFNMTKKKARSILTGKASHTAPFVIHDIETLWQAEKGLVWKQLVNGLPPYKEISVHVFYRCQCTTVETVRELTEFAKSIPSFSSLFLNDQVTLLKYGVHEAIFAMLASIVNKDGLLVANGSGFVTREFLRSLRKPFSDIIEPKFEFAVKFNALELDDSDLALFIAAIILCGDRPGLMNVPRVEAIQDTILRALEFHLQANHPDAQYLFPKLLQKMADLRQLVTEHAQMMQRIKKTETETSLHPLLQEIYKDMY
Aryl hydrocarbon receptor (Homo sapiens), sequence (P35869 whole entry, looked up): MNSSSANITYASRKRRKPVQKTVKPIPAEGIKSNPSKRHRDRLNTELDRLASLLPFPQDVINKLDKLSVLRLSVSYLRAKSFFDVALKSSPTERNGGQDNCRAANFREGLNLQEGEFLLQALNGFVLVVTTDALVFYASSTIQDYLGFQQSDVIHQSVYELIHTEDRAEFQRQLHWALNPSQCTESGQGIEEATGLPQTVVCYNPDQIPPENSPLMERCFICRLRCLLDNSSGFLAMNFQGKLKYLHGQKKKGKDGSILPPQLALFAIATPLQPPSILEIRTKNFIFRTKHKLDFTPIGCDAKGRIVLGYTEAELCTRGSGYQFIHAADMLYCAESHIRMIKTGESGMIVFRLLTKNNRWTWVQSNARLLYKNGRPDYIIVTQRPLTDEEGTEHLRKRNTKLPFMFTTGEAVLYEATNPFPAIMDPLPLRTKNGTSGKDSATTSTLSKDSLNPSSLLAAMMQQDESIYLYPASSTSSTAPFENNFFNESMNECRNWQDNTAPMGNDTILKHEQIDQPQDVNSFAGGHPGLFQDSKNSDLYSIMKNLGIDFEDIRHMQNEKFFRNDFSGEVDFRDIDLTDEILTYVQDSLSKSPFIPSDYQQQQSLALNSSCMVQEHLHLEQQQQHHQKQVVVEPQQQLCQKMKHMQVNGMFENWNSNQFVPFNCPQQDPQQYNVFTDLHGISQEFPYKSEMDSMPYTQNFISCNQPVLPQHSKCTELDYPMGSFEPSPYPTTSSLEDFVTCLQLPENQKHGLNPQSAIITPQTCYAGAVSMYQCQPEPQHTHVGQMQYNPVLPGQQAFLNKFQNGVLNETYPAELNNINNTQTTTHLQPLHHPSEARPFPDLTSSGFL

Take `CC(C)(C)C(=O)C(Cl)Cl`: the Potency entry in [1], in experiment [2], in [3], in experiment [4], in experiment [5] and in [7] was “inactive” in each case. Besides, the Potency entry in experiment [8] and in experiment [9] was “inactive” in each case. In addition, the outcome in [6], in experiment [10] and in [11] was inactive.

On to `CC(=O)OCC1=C(C(=O)O)N2C(=O)[C@@H](N)[C@H]2SC1`, for which the Potency result in [12], in experiment [1], in [13], in experiment [14], in experiment [2] and in experiment [4] was “inactive” each time. In addition, the Potency result in [5], in [7], in [8] and in experiment [9] was “inactive” throughout. The molecule was called inactive in experiment [6], in [15], in [16], in experiment [10] and in [11].

For the molecule `C1CN2CCC1CC2`, the Potency entry in experiment [13], in [14], in [2], in [3], in experiment [4] and in experiment [5] was “inactive” each time. For the same molecule, the Potency entry in experiment [17], in experiment [7], in experiment [8] and in experiment [9] was “inactive” throughout. The molecule was classed as inactive in experiment [6], in experiment [15] and in [16].

Take `C=CCCC#N`: the Potency entry in experiment [12], in experiment [1], in experiment [13], in experiment [14], in experiment [2] and in experiment [4] was “inactive” throughout. For the same molecule, the Potency result in experiment [5], in experiment [17] and in experiment [8] was “inactive” throughout. For the same molecule, the call in experiment [18] and in experiment [16] was inactive.

Regarding `COc1ccccc1OC`, the Potency result in experiment [12], in experiment [1], in experiment [14], in [2], in experiment [3] and in [4] was “inactive” in each case. Besides, the Potency result in experiment [5], in experiment [17], in [7] and in [8] was “inactive” throughout. Besides, the molecule was called inactive in experiment [6] and in experiment [10].

For the molecule `O=c1[nH]c2ccccc2n1C1CCNCC1`, the Potency entry in experiment [19], in [13], in experiment [14], in [2], in experiment [3] and in experiment [4] was “inactive” in each case. Also, the Potency result in experiment [5], in experiment [7], in [8] and in experiment [9] was “inactive” each time. Moreover, the result in experiment [6], in experiment [10] and in experiment [11] was inactive.

For `C=C1C[C@@H]2[C@H](CC[C@]3(C)C(=O)CC[C@@H]23)[C@@]2(C)C=CC(=O)C=C12`, the Potency entry in experiment [20], in [1], in [13], in [2], in [3] and in [4] was “inactive” each time. For the same molecule, the Potency entry in experiment [5], in [17], in experiment [8] and in experiment [9] was “inactive” each time. The molecule was classed as inactive in [18], in [15] and in experiment [10]. In experiment [14], the Potency was 2.66 µM (active).

As to `CCCOC(=O)c1cncn1C(C)c1ccccc1` (centres undefined), the Potency result in experiment [13], in [14], in experiment [2], in experiment [3], in experiment [4] and in experiment [5] was “inactive” throughout. Further, the Potency result in [17], in [7], in [8] and in experiment [9] was “inactive” each time. Also, the call in experiment [6] was inactive.

As for `CCC(C(N)=O)N1CCCC1=O` (centres undefined), the Potency entry in experiment [12], in experiment [1], in experiment [13], in [14], in [2] and in experiment [3] was “inactive” in each case. The Potency entry in experiment [4], in [5], in experiment [7], in [8] and in [9] was “inactive” throughout. Moreover, the outcome in experiment [6], in [15], in experiment [16], in experiment [10] and in experiment [11] was inactive.

`CNC(=O)Oc1cc(C)c(N(C)C)c(C)c1`: the Potency entry in experiment [12], in experiment [1], in [13], in experiment [14], in experiment [2] and in [3] was “inactive” each time. In addition, the Potency result in [5], in [7], in experiment [8] and in experiment [9] was “inactive” in each case. Moreover, the outcome in experiment [18], in [6] and in experiment [15] was inactive.

These data come from PubChem BioAssay (Tox21).
